From PubChem BioAssay AID1159580 (chemical genetic matrix, 2015)
The whole screen tested about 5,500 compounds, of which about 2,000 (36%) were called active. Roughly 18% stayed inconclusive and do not appear here. No stated cut-off is given here; in the data, active means normalized growth mostly below about 0.91 (no sharp cut-off); inconclusive means no clear call, values can overlap the other calls; inactive means mostly above about 0.92. This is one part of the list.

Experiment: chemical genetic growth profiling, strain panel (AID 1159580);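 further: tested at 20 µM; growth read once vehicle control cultures reached saturation at 30 °C; 1 = growth at the plate median or of vehicle wells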
Conditions: S. cerevisiae deletion strains, growth OD

Measured: normalized growth

CC(=O)c1ccc(O)c(CC=C(C)C)c1
active: locus YGL253W, strain hxk2, stronger effect = lower value 0.884 | locus YGR252W, strain gcn5, stronger effect = lower value 0.749 | locus YKR001C, strain vps1, stronger effect = lower value 0.808 | locus YLR221C, strain rsa3, stronger effect = lower value 0.905 | locus YNL248C, strain rpa49, stronger effect = lower value 0.871 | locus YOR270C, strain vph1, stronger effect = lower value 0.737
inactive: locus YAL021C, strain ccr4, stronger effect = lower value 1 | locus YAL026C, strain drs2, stronger effect = lower value 0.952 | locus YAL030W, strain snc1, stronger effect = lower value 0.972 | locus YBL061C, strain skt5, stronger effect = lower value 0.956 | locus YBR009C, strain hhf1, stronger effect = lower value 0.933 | locus YBR021W, strain FUR4, stronger effect = lower value 0.954 | locus YBR023C, strain chs3, stronger effect = lower value 0.964 | locus YBR171W, strain sec66, stronger effect = lower value 0.949 | locus YBR229C, strain ROT2, stronger effect = lower value 0.983 | locus YBR231C, strain swc5, stronger effect = lower value 0.929 | locus YBR279W, strain paf1, stronger effect = lower value 0.977 | locus YCL011C, strain gbp2, stronger effect = lower value 0.959 | locus YCL016C, strain dcc1, stronger effect = lower value 0.999 | locus YCL029C, strain bik1, stronger effect = lower value 0.967 | locus YCL061C, strain MRC1, stronger effect = lower value 0.965 | locus YCL069W, strain vba3, stronger effect = lower value 0.971 | locus YCR088W, strain abp1, stronger effect = lower value 0.968 | locus YDL005C, strain med2, stronger effect = lower value 0.952 | locus YDL035C, strain GPR1, stronger effect = lower value 0.956 | locus YDL040C, strain nat1, stronger effect = lower value 0.97 | locus YDL074C, strain BRE1, stronger effect = lower value 0.867 | locus YDL101C, strain DUN1, stronger effect = lower value 0.963 | locus YDL134C, strain PPH21, stronger effect = lower value 0.984 | locus YDL185W, strain tfp1, stronger effect = lower value 0.922 | locus YDL192W, strain arf1, stronger effect = lower value 0.942 | locus YDR001C, strain nth1, stronger effect = lower value 0.966 | locus YDR069C, strain doa4, stronger effect = lower value 0.951 | locus YDR101C, strain arx1, stronger effect = lower value 0.968 | locus YDR137W, strain rgp1, stronger effect = lower value 0.983 | locus YDR159W, strain sac3, stronger effect = lower value 0.896 | locus YDR162C, strain NBP2, stronger effect = lower value 0.963 | locus YDR195W, strain ref2 0.975 | locus YDR297W, strain sur2, stronger effect = lower value 0.933 | locus YDR318W, strain mcm21, stronger effect = lower value 0.958 | locus YDR334W, strain swr1, stronger effect = lower value 0.966 | locus YDR335W, strain msn5, stronger effect = lower value 0.994 | locus YDR388W, stronger effect = lower value 0.967 | locus YDR392W, strain spt3, stronger effect = lower value 0.929 | locus YDR502C, strain sam2, stronger effect = lower value 0.938 | locus YEL003W, strain gim4, stronger effect = lower value 0.928 | locus YEL037C, strain rad23, stronger effect = lower value 0.964 | locus YEL061C, strain CIN8 (second series), stronger effect = lower value 0.965 | locus YEL061C, strain CIN8, stronger effect = lower value 0.982 | locus YER015W, strain faa2, stronger effect = lower value 0.971 | locus YER016W, strain bim1, stronger effect = lower value 0.975 | locus YER110C, stronger effect = lower value 0.965 | locus YER111C, strain swi4, stronger effect = lower value 0.974 | locus YER155C, strain BEM2 (second series), stronger effect = lower value 0.958 | locus YER155C, strain BEM2, stronger effect = lower value 0.986 | locus YER167W, strain BCK2, stronger effect = lower value 0.904 | locus YFR010W, strain ubp6, stronger effect = lower value 0.952 | locus YGL078C, strain dbp3, stronger effect = lower value 0.961 | locus YGL086W, strain mad1, stronger effect = lower value 0.972 | locus YGL167C, strain pmr1, stronger effect = lower value 0.962 | locus YGL173C, strain kem1, stronger effect = lower value 0.949 | locus YGL227W, strain vid30, stronger effect = lower value 0.961 | locus YGL240W, strain doc1, stronger effect = lower value 0.894 | locus YGL248W, strain PDE1, stronger effect = lower value 0.961 | locus YGR078C, strain PAC10, stronger effect = lower value 0.936 | locus YGR135W, strain pre9, stronger effect = lower value 0.934 | locus YGR229C, strain SMI1, stronger effect = lower value 0.84 | locus YHR013C, strain ard1, stronger effect = lower value 0.991 | locus YHR027C, strain rpn1, stronger effect = lower value 0.971 | locus YHR030C, strain SLT2, stronger effect = lower value 0.976 | locus YHR079C, strain IRE1 (second series), stronger effect = lower value 0.959 | locus YHR094C, strain hxt1, stronger effect = lower value 0.967 | locus YHR129C, strain ARP1, stronger effect = lower value 0.967 | locus YHR142W, strain chs7, stronger effect = lower value 0.926 | locus YHR200W, strain rpn10, stronger effect = lower value 0.971 | locus YIL066C, strain RNR3, stronger effect = lower value 0.945 | locus YIL073C, strain SPO22, stronger effect = lower value 0.955 | locus YIR030C, strain dcg1, stronger effect = lower value 0.965 | locus YJL092W, strain hpr5, stronger effect = lower value 0.97 | locus YJL095W, strain BCK1 (second series), stronger effect = lower value 0.964 | locus YJL095W, strain BCK1, stronger effect = lower value 0.956 | locus YJL115W, strain asf1, stronger effect = lower value 0.975 | locus YJL129C, strain trk1, stronger effect = lower value 0.946 | locus YJL134W, strain LCB3, stronger effect = lower value 0.974 | locus YJL154C, strain vps35, stronger effect = lower value 0.966 | locus YJL164C, strain tpk1, stronger effect = lower value 0.973 | locus YJL166W, strain qcr8, stronger effect = lower value 0.936 | locus YJL168C, strain set2, stronger effect = lower value 0.99 | locus YJL187C, strain SWE1 (second series), stronger effect = lower value 0.953 | locus YJL187C, strain SWE1, stronger effect = lower value 0.961 | locus YJR043C, strain POL32, stronger effect = lower value 0.876 | locus YJR075W, strain HOC1, stronger effect = lower value 0.947 | locus YKL009W, strain mrt4, stronger effect = lower value 0.939 | locus YKL068W, stronger effect = lower value 0.957 | locus YKL085W, strain MDH1 (second series), stronger effect = lower value 0.951 | locus YKL085W, strain MDH1, stronger effect = lower value 0.951 | locus YKL160W, strain elf1, stronger effect = lower value 0.982 | locus YKR026C, strain gcn3, stronger effect = lower value 0.962 | locus YKR091W, strain srl3, stronger effect = lower value 0.969 | locus YLL001W, strain dnm1, stronger effect = lower value 0.945 | locus YLL026W, stronger effect = lower value 0.973 | locus YLL041C, strain sdh2, stronger effect = lower value 0.965 | locus YLR027C, strain aat2, stronger effect = lower value 0.951 | locus YLR039C, strain RIC1, stronger effect = lower value 0.688 | locus YLR058C, strain SHM2, stronger effect = lower value 0.977 | locus YLR102C, strain apc9, stronger effect = lower value 0.969 | locus YLR258W, strain gsy2, stronger effect = lower value 0.963 | locus YLR262C, strain YPT6 (second series), stronger effect = lower value 0.968 | locus YLR262C, strain YPT6, stronger effect = lower value 0.801 | locus YLR268W, strain sec22, stronger effect = lower value 0.959 | locus YLR320W, strain mms22, stronger effect = lower value 0.933 | locus YLR330W, strain CHS5, stronger effect = lower value 0.974 | locus YLR342W, strain FKS1 (second series), stronger effect = lower value 0.95 | locus YLR342W, strain FKS1, stronger effect = lower value 0.963 | locus YLR357W, strain rsc2, stronger effect = lower value 0.967 | locus YLR370C, strain arc18, stronger effect = lower value 0.965 | locus YLR371W, strain rom2, stronger effect = lower value 0.978 | locus YLR384C, strain iki3, stronger effect = lower value 0.961 | locus YLR418C, strain cdc73, stronger effect = lower value 0.872 | locus YML016C, strain PPZ1, stronger effect = lower value 0.982 | locus YML032C, strain rad52, stronger effect = lower value 0.967 | locus YML120C, strain ndi1, stronger effect = lower value 0.966 | locus YML124C, strain tub3, stronger effect = lower value 0.96 | locus YMR058W, strain fet3, stronger effect = lower value 0.963 | locus YMR078C, strain ctf18, stronger effect = lower value 0.951 | locus YMR125W, strain sto1, stronger effect = lower value 1 | locus YMR129W, stronger effect = lower value 0.969 | locus YMR205C, strain PFK2, stronger effect = lower value 0.981 | locus YMR223W, strain ubp8, stronger effect = lower value 0.932 | locus YMR231W, strain pep5, stronger effect = lower value 0.972 | locus YMR263W, strain SAP30, stronger effect = lower value 0.949 | locus YMR307W, strain GAS1, stronger effect = lower value 0.923 | locus YNL067W, strain RPL9B, stronger effect = lower value 0.953 | locus YNL071W, strain lat1, stronger effect = lower value 0.957 | locus YNL153C, strain GIM3, stronger effect = lower value 0.969 | locus YNL209W, strain ssb2, stronger effect = lower value 0.997 | locus YNL233W, strain BNI4, stronger effect = lower value 0.929 | locus YNL250W, strain rad50, stronger effect = lower value 0.967 | locus YNL271C, strain bni1, stronger effect = lower value 0.957 | locus YNL298W, strain CLA4, stronger effect = lower value 0.977 | locus YNL307C, strain MCK1, stronger effect = lower value 0.952 | locus YNL322C, strain KRE1 (second series), stronger effect = lower value 0.959 | locus YNR049C, strain mso1, stronger effect = lower value 0.968 | locus YNR052C, strain pop2, stronger effect = lower value 0.983 | locus YOL006C, strain TOP1, stronger effect = lower value 0.587 | locus YOL012C, strain htz1 1.06 | locus YOL147C, strain pex11, stronger effect = lower value 0.977 | locus YOR001W, strain rrp6, stronger effect = lower value 0.922 | locus YOR061W, strain CKA2, stronger effect = lower value 0.989 | locus YOR069W, strain VPS5, stronger effect = lower value 0.981 | locus YOR070C, strain gyp1, stronger effect = lower value 0.979 | locus YOR080W, strain dia2, stronger effect = lower value 0.951 | locus YOR083W, strain WHI5, stronger effect = lower value 0.979 | locus YOR106W, strain vam3, stronger effect = lower value 0.938 | locus YOR136W, strain idh2, stronger effect = lower value 0.972 | locus YOR144C, strain elg1, stronger effect = lower value 0.979 | locus YOR184W, strain ser1, stronger effect = lower value 0.96 | locus YOR265W, strain rbl2, stronger effect = lower value 0.964 | locus YOR290C, strain snf2, stronger effect = lower value 0.976 | locus YOR316C, strain cot1, stronger effect = lower value 0.969 | locus YPL051W, strain arl3, stronger effect = lower value 0.916 | locus YPL078C, strain atp4, stronger effect = lower value 0.959 | locus YPL106C, strain sse1, stronger effect = lower value 0.969 | locus YPL240C, strain hsp82, stronger effect = lower value 0.979 | locus YPR119W, strain clb2, stronger effect = lower value 0.961 | locus YPR141C, strain kar3, stronger effect = lower value 0.964 | locus YPR163C, strain tif3, stronger effect = lower value 0.948 | locus YPR167C, strain met16, stronger effect = lower value 0.969 | strain wtn01, stronger effect = lower value 0.957
